Source: PubChem BioAssay
This is a sample that favours compounds with a hit; in the whole collection about 21% have one here.
Pf growth 48h: Primary qHTS for delayed death inhibitors of the malarial parasite plastid, 48 hour incubation; 310,000 compounds, 5.9% hits; AID 504832, 2011; Potency, µM (titrated, usually from 28.7 µM), hits mostly inhibitors; P. falciparum luciferase growth in erythrocytes, 48 h; active = well fitted inhibition curve with a large enough effect; inconclusive = small, poorly fitted or top-dose-only effect, or another doubt; inactive = no such curve, though single readings can be large or run the other way
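Read-out is firefly luciferase luminescence from an integrated reporter in P. falciparum, so falling signal marks reduced parasite growth. Infected erythrocytes were at 2% hematocrit and 0.1% parasitemia (final) in Albumax-supplemented RPMI 1640.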
NS1 function inh: qHTS Assay for Inhibitors of Influenza NS1 Protein Function. Potency, µM (top dose mostly 46.1 µM). 270,000 compounds, 0.4% hits. AID 2326, 2010; note: actives are rising curves; nearly all actives have a fitted effect of over 50% in size
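S. cerevisiae expressing influenza A NS1, grown in glucose, washed, then diluted 1:100 into pH 6.0 -URA galactose medium with 23 nl compound. Growth recovery read as OD600; NS1-free strain serves as control.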
Cycloheximide cs: Cycloheximide Counterscreen for Small Molecule Inhibitors of Shiga Toxin | cell reporter, cycloheximide protein synthesis inhibition counterscreen | max response, % | 300,000 compounds, 12% hits | AID 2314, 2010; in the data active = max response mostly above about 13%, no sharp cut-off; inactive = mostly below about 14%; note: read at 38.3 µM for the half of the compounds with a filed dose
SARS PLP yeast: qHTS of Yeast-based Assay for SARS-CoV PLP; S. cerevisiae expressing SARS-CoV PLpro, growth rescue; Potency, µM (highest dose often 32.9 µM), actives largely listed as activators; 330,000 compounds, 0.19% hits; AID 485353, 2010; note: nearly all actives have a fitted effect of over 55% in size
Pf growth 96h: Primary qHTS for delayed death inhibitors of the malarial parasite plastid, 96 hour incubation; 320,000 compounds, 6.9% hits; AID 504834, 2011; P. falciparum luciferase reporter growth, 96 h; Potency, µM (highest dose often 28.7 µM), actives largely listed as inhibitors; active = well fitted inhibition curve with a large enough effect; inconclusive = small, poorly fitted or top-dose-only effect, or another doubt; inactive = no such curve, though single readings can be large or run the other way
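Cell-based qHTS: luciferase-tagged P. falciparum in erythrocytes (2% hematocrit, 0.05% parasitemia final) incubated with compounds for 96 hours, 37 C, 5% CO2; luciferase detection reagent then added and luminescence measured.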
Shiga inhibitor: A qHTS for Small Molecule Inhibitors of Shiga Toxin. Vero cells, Shiga toxin protein synthesis inhibition reporter. inhibition, % at 38.7 µM. 290,000 compounds, 9.2% hits. AID 2315, 2010; in the data active = inhibition mostly above about 28%, no sharp cut-off; inactive = mostly below about 43%
Of the large screens only hits and unclear results are named; the others gave an inactive call. Unless noted, calls come from the whole dose curve.

CC(C)(C)SCCNC(=O)c1ccc(Cl)c([N+](=O)[O-])c1	Cycloheximide cs 27.1, Shiga inhibitor 97.9
CCn1c(CNC(=O)c2ccco2)nnc1SCC(=O)Nc1ccc(Br)cc1F	Pf growth 48h inconclusive, Pf growth 96h inconclusive
COc1ccc(CNC(=O)CCn2c(=O)oc3ccccc32)c(OC)c1	Pf growth 96h inconclusive (no result: NS1 function inh)
O=C1C=C(c2ccccc2Oc2ccccc2)C[C@@H](c2ccc3c(c2)OCO3)C1	Pf growth 48h 3.7µM, Pf growth 96h inconclusive (no result: NS1 function inh, Cycloheximide cs, Shiga inhibitor)
Cc1cc(N2CCCCC2)n2ncc(-c3ccccc3)c2n1	Cycloheximide cs 60
O=C(N/N=C/c1ccncc1)c1ccccn1	Cycloheximide cs 35, Pf growth 96h inconclusive, Shiga inhibitor 72
O=C(NCCc1ccccc1)c1ccc(Br)o1	Cycloheximide cs 46, Shiga inhibitor 83
O=C(NCCNC(=O)c1ccc(Br)o1)c1ccc(Br)o1	Pf growth 48h inconclusive
O=C(NCc1ccccn1)c1ccc(NS(=O)(=O)c2cccc(Cl)c2)cc1	Pf growth 96h inconclusive
C[N+](C)(C)CCN[N@@+]1(C)CCCc2ccccc21	none (no result: Pf growth 48h, Cycloheximide cs, SARS PLP yeast, Pf growth 96h, Shiga inhibitor)
Fc1ccc(Sc2nc(-c3ccccc3)nnc2C(F)(F)F)cc1	Pf growth 48h 8.3µM, Pf growth 96h 13µM
O=C(Nc1ccc2c(c1)OCO2)c1c[nH]c(=O)n(-c2ccc(F)cc2)c1=O	Pf growth 48h inconclusive, Cycloheximide cs 16, Pf growth 96h inconclusive
Cc1ccc(NS(=O)(=O)c2cccc(C(=O)NCC(c3ccco3)N3CCCCC3)c2)cc1 (stereo not given)	Pf growth 48h inconclusive, Pf growth 96h 11.7µM
O=S(=O)(c1cccs1)N1CCN(S(=O)(=O)c2cccs2)CC1	Pf growth 96h inconclusive
O=C(Oc1ccc2cc(Br)ccc2c1)N1CCCCCC1	Cycloheximide cs 48.4, Shiga inhibitor 58.1
CN(C(=O)c1ccccc1C(=O)OCC(=O)Nc1cccc(Br)c1)c1ccccc1	Pf growth 48h inconclusive, Pf growth 96h inconclusive (no result: NS1 function inh, Cycloheximide cs, Shiga inhibitor)
Cc1ccccc1NC(=S)N(Cc1ccccc1)Cc1cccs1	Pf growth 96h inconclusive
NC(=S)N=Nc1c(O)[nH]c2c(Br)cc(Br)cc12	Pf growth 48h inconclusive (no result: NS1 function inh)
O=C(CCc1ccccc1)Nc1ccc(NC(=O)c2ccco2)nc1	Cycloheximide cs 22 (no result: Pf growth 48h, Pf growth 96h)
CCCOC(=O)c1ccc(Oc2c(-c3ccc(OCC)cc3O)n[nH]c2C)cc1	Pf growth 48h 5.22µM
CCOc1ccccc1NC(=S)Nn1cnnc1	none
CN(c1ccc(C(=O)NCCc2ccccc2)cc1)S(C)(=O)=O	Cycloheximide cs 20.9, Shiga inhibitor 68.3 (no result: Pf growth 48h)
COCCn1c(SCC(=O)Nc2cccc(S(N)(=O)=O)c2)nc2ccccc21	Pf growth 96h inconclusive (no result: Pf growth 48h)
Cc1cc(=O)[nH]c(N2CCCC2)n1	Pf growth 96h 12µM
